According to PubChem BioAssay AID1053127 (Broad Institute, 2014):
Potency and affinity values are given separately. The source made the active and inactive calls.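 How the source made its calls: active means compounds whose fitted curve of lowered CTGF expression reaches half effect within a set concentration limit; inconclusive means flat moderate drop in CTGF, or unreliable curve fit; inactive means the rest.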

Assay: YAP1 overexpression rescue of CTGF inhibition – DLD1 cells, RT-qPCR, cherry-pick, mechanism study for YAP1 pathway inhibitor project, dose response (AID 1053127)
Conditions: DLD1 YAP1-overexpressing, CTGF mRNA qPCR, 24 h; series mostly up to 26 µM; CTGF fold change (delta-delta-Ct), lower = inhibition: at the top concentration

CTGF fold change (delta-delta-Ct), lower = inhibition, inactive:
C[C@@H]1CN([C@@H](C)CO)C(=O)Cc2cc(NC(=O)C3CCCCC3)ccc2O[C@@H]1CN(C)Cc1ccc(Cl)c(Cl)c1 1.43 unspecified [at 23.5 µM], C[C@@H]1CN([C@@H](C)CO)C(=O)c2ccccc2-c2ccccc2CO[C@@H]1CN(C)S(=O)(=O)c1cn(C)cn1 1.32 unspecified, C[C@H](O)C#Cc1ccc([C@H]2[C@@H](CO)N3CCCCN(C(=O)c4ccc5c(c4)OCO5)C[C@@H]23)cc1 0.952 unspecified [at 23.5 µM], Cc1cccc(-c2ccc([C@@H]3[C@@H](CO)N4CCCCN(S(=O)(=O)c5ccccc5F)C[C@@H]34)cc2)c1 0.962 unspecified, NCC[C@H]1CC[C@@H](NC(=O)NC2CCCCC2)[C@H](CO)O1 1.29 unspecified, C[C@@H]1CN([C@@H](C)CO)C(=O)c2cc(NC(=O)Nc3ccccc3)ccc2O[C@@H](C)CCCCO[C@@H]1CN(C)C(=O)Nc1ccccc1 1.02 unspecified, O=C(Nc1ccccc1)[C@@H]1[C@@H](CO)[C@@H]2Cn3c(cccc3=O)[C@H]1N2C(=O)c1ccc(F)cc1 0.808 unspecified, Cc1ccc(S(=O)(=O)N2CC[C@@H]3[C@H]2c2cc(-c4cccc(C(=O)N(C)C)c4)ccc2N[C@@H]3CO)cc1 2.06 unspecified [at 23.5 µM], CN1C(=O)c2cc(NS(=O)(=O)c3ccccc3F)ccc2OC[C@@H]2O[C@@H](CC(=O)NC3Cc4ccccc4C3)CC[C@@H]21 1.29 unspecified, O=C([C@H]1[C@H](CO)[C@H]2Cn3c(ccc(-c4ccc(F)cc4)c3=O)[C@H]2N1Cc1cocn1)N1CCCCC1 0.918 unspecified, C[C@H]1CN([C@@H](C)CO)C(=O)c2cccc(NC(=O)c3ccc(-c4nccs4)cc3)c2O[C@@H]1CN(C)C(=O)Nc1ccc(C(F)(F)F)cc1 0.52 unspecified, C[C@@H]1CN([C@H](C)CO)C(=O)c2ccccc2-c2ccccc2CO[C@@H]1CN(C)Cc1cccc2c1OCCCO2 0.917 unspecified, C[C@H]1CC=CC[C@@H](c2ccc(F)cc2)NC(=O)[C@H](Cc2ccccc2)N(C)C(=O)c2ccccc2O1 (mixture of isomers) 0.62 unspecified, CCS(=O)(=O)Nc1ccc2c(c1)C(=O)N(C)[C@H]1CC[C@H](CC(=O)N3CCN(C)CC3)O[C@H]1CO2 1.29 unspecified, O=C(Nc1cccc(F)c1)N1CCCCN2[C@H](C1)[C@H](c1ccc(C#Cc3cccnc3)cc1)[C@@H]2CO 0.942 unspecified, C[C@H](CO)N1C[C@H](C)[C@@H](CN(C)S(=O)(=O)c2ccc([N+](=O)[O-])cc2)OCc2ccccc2-c2c(n(C)c3ccccc23)C1=O 1.01 unspecified, O=C(Nc1ccc2c(c1)[C@H]1C[C@@H](CC(=O)N3CCc4ccccc4C3)O[C@H](CO)[C@H]1O2)c1ccc2c(c1)OCO2 0.876 unspecified, CN1CCN(C(=O)C[C@@H]2CC[C@H]3[C@@H](COc4ccc(NC(=O)C5CCOCC5)cc4C(=O)N3C)O2)CC1 1.25 unspecified, O=C(Nc1ccc2c(c1)[C@H]1C[C@@H](CC(=O)N3CCc4ccccc4C3)O[C@@H](CO)[C@H]1O2)c1ccc2c(c1)OCO2 0.836 unspecified, C[C@@H]1CN([C@H](C)CO)C(=O)CCCn2nncc2CO[C@@H]1CN(C)Cc1cccc(C(F)(F)F)c1 1.12 unspecified, Cc1ccc(S(=O)(=O)Nc2ccc3c(c2)CC(=O)N([C@H](C)CO)C[C@@H](C)[C@@H](CN(C)S(=O)(=O)c2ccccc2)O3)cc1 0.863 unspecified, CC(C)NC(=O)N[C@@H]1CC[C@H](CC(=O)NCCCN(C)C)O[C@@H]1CO 1.4 unspecified, O=S(=O)(Cc1ccccc1)N1CC2(C1)[C@H](c1ccccc1)[C@H](CO)N2CC1CCCC1 0.631 unspecified, CN1C(=O)c2cc(NC(=O)Cc3cccs3)ccc2OC[C@@H]2O[C@@H](CC(=O)NCCc3ccncc3)CC[C@H]21 0.98 unspecified [at 23.5 µM], C[C@@H]1CN([C@H](C)CO)S(=O)(=O)c2ccc(C#Cc3cccc(F)c3)cc2O[C@@H]1CN(C)S(=O)(=O)c1cn(C)cn1 0.498 unspecified, Cc1ccc(S(=O)(=O)N[C@H]2C=C[C@H](CC(=O)NCc3ccc(Cl)c(Cl)c3)O[C@H]2CO)cc1 0.997 unspecified, CC(C)(C)[S@](=O)N1Cc2cc(C(=O)NCc3ccccn3)nc(-c3cccc(-c4ccccc4F)c3)c2[C@@H]1CCO 1.52 unspecified, C/C=C/c1cccc(-c2nc(C(=O)Nc3nccs3)cc3c2[C@@H](CCO)N(C(=O)NC(C)C)C3)c1 1.23 unspecified, C[C@@H]1CN([C@H](C)CO)C(=O)c2c(c3ccccc3n2C)-c2ccccc2CO[C@@H]1CN(C)Cc1cccc(C(F)(F)F)c1 0.675 unspecified [at 23.5 µM], C[C@@H]1CC=CC[C@@H](c2cccc(Cl)c2)NC(=O)[C@H](Cc2ccccc2)N(C)C(=O)c2ccccc2O1 (mixture of isomers) 0.763 unspecified
